Measurements: the supplement of paper PMC3334620
Over roughly 33,000 sequences, “E-score (-0.5 to 0.5)” has its median near -0.021; the highest 2% begin near 0.32. The list comes from a sample in which the highest values are over-represented; it also holds similar and randomly drawn sequences.

Molecular target: T1, Zap1 (UniProt P47043)
T1 sequence: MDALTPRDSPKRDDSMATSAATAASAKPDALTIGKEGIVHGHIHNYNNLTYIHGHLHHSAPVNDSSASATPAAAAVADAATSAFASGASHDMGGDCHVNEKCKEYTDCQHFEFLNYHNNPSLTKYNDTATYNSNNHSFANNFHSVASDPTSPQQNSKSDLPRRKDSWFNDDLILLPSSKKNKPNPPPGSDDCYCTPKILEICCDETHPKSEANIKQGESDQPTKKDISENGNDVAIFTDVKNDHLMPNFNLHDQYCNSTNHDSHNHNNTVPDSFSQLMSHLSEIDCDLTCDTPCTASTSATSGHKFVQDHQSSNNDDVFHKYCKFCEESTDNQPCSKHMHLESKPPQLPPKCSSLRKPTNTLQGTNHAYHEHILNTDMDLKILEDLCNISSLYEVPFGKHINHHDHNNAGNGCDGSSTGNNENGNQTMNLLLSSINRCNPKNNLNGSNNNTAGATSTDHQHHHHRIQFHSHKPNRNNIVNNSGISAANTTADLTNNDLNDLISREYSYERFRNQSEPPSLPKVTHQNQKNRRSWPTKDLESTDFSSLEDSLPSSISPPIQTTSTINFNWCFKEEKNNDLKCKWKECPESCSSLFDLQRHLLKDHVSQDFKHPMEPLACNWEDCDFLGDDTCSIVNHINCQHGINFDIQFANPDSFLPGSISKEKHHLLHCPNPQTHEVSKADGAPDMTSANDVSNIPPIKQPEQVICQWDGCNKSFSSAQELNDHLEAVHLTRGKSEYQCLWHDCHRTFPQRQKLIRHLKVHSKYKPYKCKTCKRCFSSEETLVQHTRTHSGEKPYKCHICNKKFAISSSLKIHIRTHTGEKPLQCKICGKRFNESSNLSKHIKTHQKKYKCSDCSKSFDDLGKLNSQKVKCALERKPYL
Experiment: PBM E-score (8-mer binding enrichment) (E-score (-0.5 to 0.5)); higher = stronger / more preferred TF binding
Conditions: protein concentration: 200 nM; construct: GST-full length
Outline: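 Yeast transcription factors carrying a GST tag, as full-length proteins or DNA-binding domains, were produced by PURExpress in vitro transcription/translation. About 100-200 nM protein was applied to universal all-10-mer Agilent arrays, double-stranded by primer extension on fresh or once-stripped slides. Bound protein was detected with fluorescent anti-GST, and scans were normalised with masliner. The Universal PBM Analysis Suite gave each ungapped eight-base word, pooled with its reverse complement, an E-score, a modified Wilcoxon-Mann-Whitney statistic.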

Row | Sequence | PBM E-score
1 | GGCAACCC | 0.358
2 | AGTAACGA | 0.0604
3 | AAGGGTCT | 0.136
4 | AACCTCGT | 0.322
5 | AGGTCTCC | 0.00142
6 | CCTTATAC | 0.0827
7 | AACCTCTG | 0.306
8 | ATCTGAGG | 0.094
9 | ACCGCGAA | 0.359
10 | AGGGTACG | 0.296
11 | CCCCAGGG | 0.319
12 | TAACCAAA | 0.386
13 | ATTAACTC | 0.0519
14 | CACCTTGA | 0.179
15 | GATTCTAA | -0.0858
16 | CCAAAAGG | 0.337
17 | TCGGGTAA | 0.24
18 | AACCCCAA | 0.377
19 | AAGGTTGG | 0.281
20 | GAGTTACC | 0.3
21 | CCAGCACA | -0.00996
22 | GGAGGCAA | -0.188
23 | TGGGGTAA | 0.347
24 | AGATAACG | 0.0406
25 | TACAACCA | 0.319

Row | Sequence | PBM E-score
26 | AAAGGGGA | -0.127
27 | GACCTTAC | 0.13
28 | ATGACCCA | 0.397
29 | AAATAACA | 0.0357
30 | AATCTTTG | 0.114
31 | ATCCTCCG | -0.238
32 | GACCCACC | 0.245
33 | AACCGCGA | 0.367
34 | CTACCTAG | 0.104
35 | GGTTACAC | 0.403
36 | CTTAACGA | -0.00709
37 | GAGGTTCA | 0.254
38 | TGTTACAA | 0.098
39 | AACCATTA | 0.365
40 | CTAGTCTA | -0.0327
41 | CGTTGTGA | -0.151
42 | AATTCCGT | -0.0101
43 | AACCTTTG | 0.377
44 | ACCCCCGG | -0.0785
45 | ATGGTAAC | 0.392
46 | AGGCCTTG | -0.0709
47 | AACTTAAC | 0.244
48 | CATTAACC | 0.379
49 | ACCTACCA | 0.126
50 | AACCCCAT | 0.359

Row | Sequence | PBM E-score
51 | GTGTTAAA | 0.0467
52 | CATCAAGG | 0.0235
53 | CTTAACAC | 0.0174
54 | GGGGTTCA | 0.0745
55 | AACTGCCG | -0.0311
56 | GACCTTTA | 0.401
57 | AGACTTAG | -0.306
58 | GCCGGTCA | 0.0353
59 | CGCTACGA | -0.0679
60 | CTATAACA | -0.0126
61 | CCCATAAG | 0.236
62 | ACCACCCT | 0.352
63 | ACATTCAG | -0.0921
64 | CACCCTGG | 0.169
65 | CAAGTGAG | -0.196
66 | CCCCTTGA | 0.119
67 | TACCCCCA | 0.054
68 | AATAACAC | 0.107
69 | ACCCCCAA | -0.0064
70 | GTTGCCGA | -0.0812
71 | CAGGTTGG | 0.0671
72 | AGGCCCAA | -0.0071
73 | TCAGCGAA | -0.107
74 | ATGTCATA | -0.0263
75 | ACCCTTAA | 0.443

Row | Sequence | PBM E-score
76 | GAAACCGC | 0.15
77 | GTAAATCA | 0.207
78 | CGTTACAA | 0.121
79 | TGACACCA | -0.0107
80 | GAAGGGAA | -0.194
81 | AGTTACGA | 0.226
82 | CGTTAAAA | 0.0117
83 | GCTTCAGA | -0.167
84 | GCCAGGGA | -0.174
85 | CCGTTACA | 0.061
86 | CATCAATA | 0.0615
87 | CATGCCAC | -0.227
88 | CGGTTATC | 0.424
89 | GTCTTCTA | -0.0319
90 | AAGAGGGA | -0.199
91 | ACCTTTAC | 0.307
92 | ACCCTCGT | 0.358
93 | ATTTAGCA | 0.0848
94 | ACAGGGTC | 0.315
95 | CAGATGAA | -0.103
96 | ATGAGCGC | -0.0149
97 | CGGGTCGC | 0.0356
98 | GATACCCA | 0.184
99 | GGTGATGA | 0.338
100 | GACTGTAC | -0.147

Row | Sequence | PBM E-score
101 | ATGCGTTC | -0.0993
102 | GACTTAGC | -0.317
103 | GAATAACA | 0.181
104 | CAAAACTC | 0.0001
105 | AAATAGCA | -0.171
106 | CCAACCCG | 0.148
107 | GACCTCTA | 0.318
108 | CCTGCAAG | -0.043
109 | GCGTTACC | 0.0732
110 | AGACCCTC | 0.092
111 | CCAACTAC | 0.0442
112 | AACCGGTA | 0.0841
113 | AAATACCT | 0.128
114 | TAACCCTA | 0.462
115 | CCACCCAC | 0.263
116 | GCCATAAC | 0.12
117 | GACCTAGC | -0.0032
118 | ATGGAGCC | -0.222
119 | TGTACCAA | 0.0671
120 | AAGTTACA | 0.169
121 | CGAGGTTA | 0.455
122 | GTCCTTGA | 0.113
123 | GCATACCC | 0.344
124 | GGGGTTTA | 0.126
125 | GTAAAGGA | -0.0539

Row | Sequence | PBM E-score
126 | GCATACCA | -0.0787
127 | AGTGCCCG | -0.203
128 | AATCCTTG | 0.0209
129 | CTGCGCAC | -0.0749
130 | ACAGATCT | -0.0411
131 | TACCTTCA | 0.255
132 | AAACGTAG | -0.0378
133 | GATTCCTA | 0.0308
134 | ACCGCAAG | 0.153
135 | AGGTAACT | 0.237
136 | CGGTCACC | 0.276
137 | CAAGGTCG | 0.263
138 | CGGTCATC | 0.131
139 | AAAACCGT | 0.173
140 | ACATCCAA | -0.00617
141 | CAGGAGGG | 0.143
142 | AACGGTCG | 0.114
143 | AGGTTAAA | 0.376
144 | TACCCTAA | 0.435
145 | ACGGCTCC | -0.198
146 | GCGGTAAC | 0.32
147 | CAGGTTTA | -0.0228
148 | AGGTTGTG | 0.349
149 | AAGGTTTC | 0.206
150 | GATACTGC | -0.126

Row | Sequence | PBM E-score
151 | GTTGGCCA | -0.015
152 | GGGTCATA | 0.432
153 | AACTGGCG | -0.0757
154 | GTCCCCCA | -0.185
155 | ATTAATAA | 0.21
156 | CGGTTTAA | 0.0515
157 | GGTTACTA | 0.447
158 | CTCCGAAC | -0.196
159 | CTACTCGC | -0.18
160 | GTAACCAA | 0.417
161 | AGGCTGGA | -0.23
162 | ACGTGTAT | -0.152
163 | ACTATGGA | -0.0878
164 | AGCAAGCA | -0.167
165 | CAGTAACC | 0.44
166 | TCCATTAA | 0.13
167 | TGAGTGCA | -0.113
168 | CGGCTGAC | -0.193
169 | CGTCACGA | -0.0348
170 | ATTATATA | 0.207
171 | ACGTTATA | 0.137
172 | CGCTTTGA | 0.0708
173 | CCGGTTTC | 0.0368
174 | TAGGGTCA | 0.408
